# Most compounds without a hit are left out; they make up all but 9.4% or so of the library.
# NPC1 promoter act = qHTS Assay for NPC1 Promoter Activators | Huh7 NPC1 promoter luciferase reporter, 24 h | Potency, µM (series often up to 9.22 µM), actives largely listed as activators | hit rate 2.4% among 320,000; note: nearly all actives have a fitted effect of over 60% in size
#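 Huh7 cells stably carrying NPC1 promoter–luciferase, plated in Opti-MEM with 10% FBS for 2 h, were exposed to compound in DMSO for 24 h at 37 °C; luciferase reagent was added for 10 min and luminescence read.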
# ELG1 repair inh = qHTS screen for small molecules that inhibit ELG1-dependent DNA repair in human embryonic kidney (HEK293T) cells expressing luciferase-tagged ELG1 | HEK293T ELG1-luciferase reporter, luminescence, 16 h; DNA damage induced by 5-fluorouridine | Potency, µM (top dose mostly 46.1 µM), hits mostly inhibitors | hit rate 2.3% among 330,000 | AID 504467, 2011; note: nearly all actives have a fitted effect of over 55% in size
#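 Step one: seed 2,000 cells per well. Step two: pin-transfer compound or DMSO alongside 5-fluorouridine. Step three: incubate 16 hr, 37 °C, 5% CO2. Step four: add ONE-Glo, wait 30 min, read luminescence.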
# SMN2 splice enh = qHTS Assay for Enhancers of SMN2 Splice Variant Expression. HEK293 SMN2-luciferase splicing reporter, luminescence, 30-36 h. Potency, µM (series often up to 46.1 µM), hits mostly activators. hit rate 2.8% among 210,000; note: nearly all actives have a fitted effect of over 55% in size
#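 HEK293 cells carry an SMN2 minigene-luciferase reporter in which exon 7 inclusion puts luciferase in frame. Cells were seeded at 2000 cells/well, attached for 10-12 hours, then exposed to compounds for 30-36 hours at 37C before ONE-Glo luminescence.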
# ELG1 genotox = qHTS screen for small molecules that induce genotoxicity in human embryonic kidney (HEK293T) cells expressing luciferase-tagged ELG1 | Potency, µM (titrated, usually from 46 µM), actives largely listed as activators | hit rate 1.3% among 330,000 | HEK293T ELG1-luciferase reporter, luminescence, 16 h; note: nearly all actives have a fitted effect of over 60% in size
#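 Step 1: seed 2,000 HEK293T ELG1-luciferase cells per well. Step 2: add compound or DMSO, incubate 16 hr at 37 °C. Step 3: ONE-Glo, 30 min at room temperature, read luminescence.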
# FLuc counter = qHTS profiling assay for firefly luciferase inhibitor/activator using purifed enzyme and Km concentrations of substrates (counterscreen for miR-21 project). Potency, µM (highest dose often 57.5 µM), actives largely listed as inhibitors. purified FLuc, Km substrates, luminescence inhibition. hit rate 6.9% among 360,000. AID 588342, 2011. Luciferin 4-monooxygenase (Photinus pyralis), P08659; note: nearly all actives have a fitted effect of over 55% in size
# Target sequence (P08659 whole entry, looked up): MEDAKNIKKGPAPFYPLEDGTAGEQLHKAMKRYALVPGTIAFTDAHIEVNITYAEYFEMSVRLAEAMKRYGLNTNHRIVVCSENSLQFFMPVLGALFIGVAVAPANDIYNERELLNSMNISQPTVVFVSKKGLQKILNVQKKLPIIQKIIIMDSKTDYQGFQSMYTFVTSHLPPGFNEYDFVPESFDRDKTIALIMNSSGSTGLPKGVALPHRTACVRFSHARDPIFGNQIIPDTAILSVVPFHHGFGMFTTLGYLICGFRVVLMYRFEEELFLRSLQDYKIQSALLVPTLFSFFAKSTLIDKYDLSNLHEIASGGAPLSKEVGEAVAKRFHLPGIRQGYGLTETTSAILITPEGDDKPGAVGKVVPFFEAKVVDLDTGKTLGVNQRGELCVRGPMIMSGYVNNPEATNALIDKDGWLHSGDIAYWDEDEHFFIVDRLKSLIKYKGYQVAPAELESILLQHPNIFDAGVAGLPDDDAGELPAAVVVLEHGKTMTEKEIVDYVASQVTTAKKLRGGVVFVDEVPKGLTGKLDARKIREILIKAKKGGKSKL
#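 Purified P. pyralis luciferase (10nM final) with 10uM D-luciferin and 10uM ATP (Km levels) in 50mM Tris acetate pH 7.5, 10mM Mg acetate, 0.01% Tween-20, 0.05% BSA; qHTS 6-point titration, ~60 µM downward; luminescence read.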
# Rab9 promoter act = qHTS Assay for Rab9 Promoter Activators. Huh7 Rab9 promoter-luciferase reporter, luminescence, 24 h. Potency, µM (titrated, usually from 9.22 µM), most hits filed as activators. hit rate 2.8% among 320,000; note: nearly all actives have a fitted effect of over 60% in size
#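 Rab9 promoter-driven luciferase in stably transfected Huh7 cells; 1500 cells/well rested 2 h, exposed to compound in DMSO for 24 h at 37 °C, 5% CO2. Luminescence read 10 min after adding luciferase reagent at ambient temperature.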
# Numbers stand for hits; - = inactive; ? = inconclusive; . = no result given; [ ] = remark or other dose. Calls come from the whole dose curve; as a rule, active = well fitted curve in the direction sought with a large enough effect; inconclusive = small, poorly fitted or top-dose-only effect, or another doubt; inactive = no such curve, though single readings can be large; an effect the other way counts as inactive or inconclusive.
SMILES,NPC1 promoter act,ELG1 repair inh,SMN2 splice enh,ELG1 genotox,FLuc counter,Rab9 promoter act
CCCS(=O)(=O)c1nc(S(=O)(=O)c2ccc(C)cc2)c(NCCCOC(C)C)s1,.,.,-,.,-,.
CCCNC(=O)Nc1ccc2c(c1)nc(C)n2C,-,?,-,?,?,?
CCSc1nc(-c2ccccc2)nc(C(Cl)Cl)n1,-,18µM,-,-,-,-
Cc1ccc2cccc(NC(=O)c3ccc(C#N)cc3F)c2n1,.,.,-,.,-,.
CC(C)(C)OC(=O)N1CCC[C@H]1C(=O)N/N=C/c1ccc2nccnc2c1,-,-,.,-,-,-
Cc1ccccc1C(=O)NC(C(=O)Nc1nc2c(s1)CCCC2)C(C)C (stereo not given),-,20.6µM,-,-,-,-
COc1ccc(C(=O)Nc2nnc(SCC(=O)NC3CCCC3)s2)c(OC)c1,0.1µM,?,.,2.9µM,0.54µM,0.1µM
COc1ccc(C2=C/C(=C\c3cccc(OC(C)=O)c3)C(=O)O2)cc1,-,-,?,-,24µM,-
CCOC(=O)C1(Cc2ccc(OC)cc2)CCN(C(=O)c2cc3ccccc3[nH]2)CC1,-,-,-,-,15.1µM,-
CCn1cc(/C=C(\NC(=O)c2ccc(OC)c(OC)c2)C(=O)NCCCn2ccnc2)c2ccccc21,.,.,-,.,-,.
O=C(CN(c1ccc2c(c1)OCCO2)S(=O)(=O)c1ccccc1)NCc1ccc(Cl)cc1,-,26µM,-,-,-,-
CCCc1nc2sc3c(c2c(=O)[nH]1)CCCC3,-,-,.,-,?,-
NNC(=O)c1ccc[n+](CCc2ccccc2)c1,.,.,-[9.22 µM],.,.,.
COc1ccccc1/C=C/C(=O)Nc1cccnc1,?,-,.,?,?,?
COc1ccc(-n2nc(-c3ccc(C)cc3)c3cnc4cc(F)c(F)cc4c32)cc1,.,.,-,.,-,.
COc1ccc(C)cc1NC(=O)CSc1nnc(COc2ccccc2)n1Cc1ccco1,-,18.4µM,-,-,-,-
CCC(Oc1ccccc1)C(=O)Nc1ccc(-c2nnc(-c3ccco3)o2)cc1 (stereo not given),?,?,11µM,-,-,?
O=C(NC1CCCC1)c1ccc2c(=O)n(Cc3ccccc3)c(SCc3ccc([N+](=O)[O-])cc3)nc2c1,.,.,.,.,-,.
CC(=O)Cn1nnc2sc(-c3ccccc3)cc2c1=O,?,?,14.1µM,?,?,?
C=CCNC(=O)c1oc2ccc(S(=O)(=O)N3CCCCC3)cc2c1C,-,-,.,-,-,-
COc1ccc2c(=O)c(CC(=O)O)coc2c1,.,.,-,.,.,.
COc1ccccc1C(=O)Nc1nnc(SCC(=O)NCc2ccco2)s1,3.16µM,?,.,2.31µM,3.38µM,2.24µM
O=C1N/C(=N\N=C\c2ccccn2)SC1Cc1cccc(SC(F)F)c1 (stereo not given),-,-,-,-,15µM,-
FC(F)(F)c1nc(-c2ccncc2)ncc1-c1nnnn1-c1ccccc1,-,-,-,-,-,-
COCCn1c(SCc2nc3scc(-c4ccc(Cl)cc4)c3c(=O)[nH]2)nnc1-c1cccc(C)c1,-,23.1µM,.,-,-,-
SMILES,NPC1 promoter act,ELG1 repair inh,SMN2 splice enh,ELG1 genotox,FLuc counter,Rab9 promoter act
Fc1ccc(NCc2nnc(SCc3nnc(-c4ccccc4)o3)n2Cc2ccccc2)cc1,-,16µM,-,-,-,-
CCOC(=O)C(CC)n1nnc2sc(-c3ccccc3)cc2c1=O (stereo not given),.,.,-,.,21.3µM,.
Cc1c(C(=O)NCc2ccc3c(c2)OCO3)oc2ccc(S(=O)(=O)N3CCCC3)cc12,-,7.31µM,-,-,-,-
Cc1ccc(CC(=O)Nc2nc3c(s2)CCCC3)cc1,-,?,.,-,?,-
COc1ccc(/C=C/C(=O)N2CCC(c3nc4ccccc4o3)CC2)cc1,.,.,.,.,19µM,.
CC(C)C(NC(=O)OCc1ccccc1)C(=O)OCC(=O)N1CCCCC1 (stereo not given),-,?,?,20.6µM,16.9µM,?
O=C(Nc1nnc(SCC(=O)N2CCCc3ccccc32)s1)c1ccc2ccccc2c1,?,?,11µM,?,1.2µM,2.8µM
Cc1c(N)cccc1-c1nc2ccccc2[nH]1,-,?,10µM,-,24µM,-
COC(=O)c1ccc(NC(=O)CSc2nc3ccccc3c(=O)[nH]2)cc1,-,?,-,?,-,-
CCOC(=O)c1cc2c(C)n(-c3ccc(C)cc3)c(C)c2ccc1=O,?,?,-,-,0.38µM,?
O=c1c2c(nc3cc(-c4ccc(F)cc4)[nH]n13)CCCC2,?,?,?,2.3µM,1.5µM,0.45µM
Cc1cccc(C(C)C)c1NC(=O)Cn1c(=O)oc2cc(S(=O)(=O)N3CCCC3)ccc21,.,.,-,.,-,.
O=C(NCc1cccc(Br)c1)c1cnn(-c2ccc(F)cc2)c1-n1cccc1,.,.,.,.,-,.
O=S(=O)(c1cccs1)N1CCN(Cc2cccc(F)c2)CC1,-,-,.,-,-,-
Cc1cc2c3c(cccc3n1)C(=O)c1ccccc1-2,.,.,-,.,.,.
N#Cc1c(/N=C/c2ccco2)sc2c1CCC2,-,?,.,-,2.4µM,-
CCOC(=O)COc1ccc(C)cc1C(=O)c1ccn2nc(-c3ccc(F)cc3)cc2n1,.,.,-,.,-,.
c1ccc2c(c1)[nH]c1c(N3CCC4(CC3)OCCO4)ncnc12,-,21µM,-,-,-,-
CSc1ccccc1NC(=O)CN(C)C(=O)c1ccc(NC(=O)c2cccs2)cc1,-,21µM,.,-,-,-
Cc1nn(-c2ccccc2Cl)c(Cl)c1/C=N/Nc1cccc(C(=O)O)c1,?,?,0.0708µM,?,0.12µM,0.0355µM
C#CC(=O)N(c1ccc(OC)cc1OC)C(C(=O)NC1CCCC1)c1cccs1 (stereo not given),-,-,.,-,-,-
O=C(O)c1cncc(C(=O)O)c1,.,.,-[9.22 µM],.,.,.
Cc1nc(/C(N)=N/OC(=O)c2cccc(Cl)c2)c(C(F)(F)F)o1,-,-,.,-,?,-
COC(=O)c1ccc(CSc2nc3sc(C(=O)O)c(C)c3c(=O)[nH]2)cc1,-,-,-,-,?,-
c1ccc(Nc2nc(NCc3ccco3)c3ccccc3n2)cc1,-,9.2µM,.,-,?,-

# Compound activity (PubChem BioAssay)
